From PubChem BioAssay
RORg inh – ROR gamma (mouse) transcription inhibition; P51450; Drosophila S2 Gal4-RORgamma UAS-luciferase reporter, 20 h; Potency, µM (doses to about 53.6 µM), for the others: at the highest dose activity change, negative = inhibition, most hits filed as inhibitors; 5.4% of 310,000 active; AID 2551; further: potency means the concentration at half of the fitted maximal effect; nearly all actives have a fitted effect of over 60% in size
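Drosophila Schneider cells stably carrying a metallothionein-driven Gal4 DBD–ROR gamma fusion and a UAS-Photinus luciferase reporter were exposed to compound for 1 hr, then induced with copper sulfate (700 uM final) for 20 hr at ambient temperature before luminescence reading.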
TrxR1 inh – inhibitors of rat thioredoxin reductase 1; O89049; recombinant rTrxR1, NADPH fluorescence consumption, selenite substrate; Potency, µM (titrated, usually from 114 µM), inactives show at the top dose activity change, negative = inhibition, most hits filed as inhibitors; 1% of 390,000 active; further: potency means the concentration at half of the fitted maximal effect; nearly all actives have a fitted effect of over 65% in size
Target sequence (O89049 whole entry, looked up): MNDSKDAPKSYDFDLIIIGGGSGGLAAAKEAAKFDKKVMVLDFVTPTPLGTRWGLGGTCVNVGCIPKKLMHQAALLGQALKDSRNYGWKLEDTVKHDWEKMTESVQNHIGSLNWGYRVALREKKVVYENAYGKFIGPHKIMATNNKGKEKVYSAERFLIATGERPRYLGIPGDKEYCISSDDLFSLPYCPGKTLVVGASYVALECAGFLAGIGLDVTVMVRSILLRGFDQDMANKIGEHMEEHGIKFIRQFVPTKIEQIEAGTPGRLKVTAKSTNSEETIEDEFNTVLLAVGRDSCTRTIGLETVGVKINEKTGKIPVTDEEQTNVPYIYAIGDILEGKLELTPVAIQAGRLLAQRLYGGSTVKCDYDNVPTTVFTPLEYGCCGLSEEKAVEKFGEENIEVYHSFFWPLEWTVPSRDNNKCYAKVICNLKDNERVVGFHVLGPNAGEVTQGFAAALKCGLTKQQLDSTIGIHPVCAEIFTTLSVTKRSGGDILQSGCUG
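Rat TrxR1 (90 nM in the dispensed reagent) was pre-reduced with 400 uM NADPH for 5 min at room temperature, then incubated with compound for 15 min. After 400 uM selenite was added, NADPH fluorescence (Ex 340/Em 450 nm) was followed for 8 min.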
TrxR1 substrate – rat thioredoxin reductase 1 substrate activity; O89049; purified TrxR1 substrate turnover, NADPH consumption readout; Potency, µM (top dose mostly 114 µM), for the others: top-dose activity change, negative = substrate turnover; 0.01% of 390,000 active; AID 588456; further: potency means the concentration at half of the fitted maximal effect; nearly all actives have a fitted effect of over 50% in size
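Rat TrxR1, dispensed at 90 nM, was prereduced with 400 uM NADPH (final) for 5 min at ~22 deg C, then incubated with compound 15 min before 400 uM selenite. A first-read NADPH fluorescence drop versus no-compound background flagged substrates.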
Coupling enz – inhibits coupling enzyme system, counter-screen for aldolase hits. coupling enzyme system counterscreen, AmpLite Red fluorescence. activity change, negative = inhibition, % at 58.2 µM, hits read low. 0.67% of 290,000 active; in the data active means activity change below about -30%
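Final compound at 57.5 uM, incubated 10 min at RT with coupling enzyme reagent (glyceraldehyde-3-phosphate), then 20 min with substrate and AmpLite Red detection. Fluorescence read at 525/598 nm; tests interference with the coupling assay, not aldolase inhibition.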
VP16 counter – inhibits Gal4-VP16 luciferase reporter, ROR gamma counter-screen; Drosophila S2 Gal4-VP16 UAS-luciferase, luminescence, 20 h; 3.5% of 310,000 active; Potency, µM (top dose mostly 53.6 µM), for the others: top-dose activity, negative = inhibition, hits mostly inhibitors;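 further: Gal4-VP16 expression switched on by copper sulfate through the metallothionein promoter; potency means the concentration at half of the fitted maximal effect; nearly all actives have a fitted effect of over 50% in size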
GALK inh – blocks human galactokinase activity; Purified GALK, Kinase-Glo residual ATP luminescence; Potency, µM (doses to about 57.5 µM), for the others: top-dose activity change, negative = inhibition, hits mostly inhibitors; 0.007% of 270,000 active; AID 1868; further: potency means the concentration at half of the fitted maximal effect
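Galactose (100 uM) and ATP (35 uM) were turned over by 5 nM GALK for 1 h at RT. Kinase-Glo Plus then converted the remaining ATP into a luminescent signal.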
The depositor's hits bear a star; ? = inconclusive; nt = not tested or not shown; [ ] = another dose, or the depositor's remark. Shown are actives, neighbours in structure and some others; about 5.9% of the full set was active somewhere. Unless noted, the call rests on the fitted dose curve; in most records, active means well fitted curve in the direction sought with a large enough effect; inconclusive means small, poorly fitted or top-dose-only effect, or another doubt; inactive means no such curve, though single readings can be large; an effect the other way counts as inactive or inconclusive. On the % scale 0 is the no-effect control and ±100 the full control effect.

SMILES	RORg inh	TrxR1 inh	TrxR1 substrate	Coupling enz	VP16 counter	GALK inh
Cc1cc(N2CCCC2)nc2ccc(NC(=S)NCCCOC(C)C)cc12	11µM*	45µM*	6%	-1	?	7%
Cc1cc(C(=O)NC(=S)Nc2ccccc2N2CCOCC2)ccc1[N+](=O)[O-]	2.8µM*	-4%	-5%	2	14µM*	1%
O=C(NC(=S)Nc1ccc2oc(=O)ccc2c1)c1cccc(F)c1	6.3µM*	15%	5%	1	1%	-5%
O=C(CN1CCN(C(=O)c2ccco2)CC1)NCc1ccc(Cl)cc1	-4%	14µM*	10%	nt	3%	-2%
Clc1ccc(N2CCN(c3ccnc(Cl)n3)CC2)cc1	nt	8%[57.1 µM]	7%[57.1 µM]	nt	nt	nt
S=C(NCCCn1ccnc1)NC1CCCCC1	29%	-1%	-1%	-1	1%	3%
CC(C)=C1C(=O)NN(c2ccc(C)c(Cl)c2)C1=O	5%	?	-4%	7	?	nt
Cn1nnnc1SCC(=O)N1CCN(c2ccccc2)CC1	-22%[0.365 µM]	-8%	-8%	0	nt	0%
Oc1ccccc1-c1cc(-c2ccco2)[nH]n1	?	-18%	5%	-8	?	0%
O=C(Nc1ccc(Cl)cc1Cl)C1CCCO1 (stereo not drawn)	8%	-1%[57.1 µM]	-4%[57.1 µM]	3	8%	-3%
CC[C@H](CO)Oc1cc(NCc2ccc(Cl)c(Cl)c2)c2ncn(C(C)C)c2c1	nt	41%	9%	nt	nt	nt
C/C(=N\NC(=O)c1ccc(Br)cc1)c1cccc(NC(=O)c2cccnc2)c1	18µM*	17%	4%	0	1%[10 µM]	-2%
COc1ccccc1N(CC(=O)N/N=C/c1c(O)ccc2ccccc12)S(C)(=O)=O	13µM*	-3%	-2%	-1	?	1%
O=C(Nc1nnc(-c2ccccc2)s1)c1ccccc1F	13µM*	6%[57.1 µM]	0%[57.1 µM]	0	1%	nt
CCOC(=O)C1=C(N)Oc2cc(O)ccc2C1c1ccc(C)cc1 (stereo not drawn)	-5%	2%[57.1 µM]	0%[57.1 µM]	1	-22%	5%
Cc1ccc2ncnc(NCc3ccco3)c2c1	nt	79µM*	-4%	nt	nt	nt
Cc1ccc(C(=O)C(c2ccccc2)N2Cc3ccccc3C2=N)cc1 (stereo not drawn)	4µM*	-1%	54%	-11	10µM*	-3%
CC(C)CC(=O)NC(=S)Nc1cc(C(F)(F)F)ccc1N1CCOCC1	7.9µM*	?	-2%	-4	7.1µM*	0%
COc1cccc(NC(=O)CSc2nnc(-c3cccc(OC)c3)o2)c1	nt	21%	-4%	nt	nt	nt
Cc1ccc(/C=C/C(=O)c2ccc([N+](=O)[O-])o2)cc1	nt	6.3µM*	-4%	nt	nt	nt
COC(=O)C1=C(C)N(Cc2ccccc2)C(=NCCCCO)N[C@H]1CCc1ccccc1	-2%	-11%[57.1 µM]	0%[57.1 µM]	0	-2%	nt
